Experimental data: PubChem BioAssay AID1159580 (chemical genetic matrix, 2015)
The whole screen tested about 5,500 compounds, of which about 2,000 (36%) were called active. Inconclusive results (about 18%) are left out. No stated cut-off is given here; in the data, active means normalized growth mostly below about 0.91 (no sharp cut-off); inconclusive means no clear call, values can overlap the other calls; inactive means mostly above about 0.92. The list shows a part of the results.

Assay: chemical genetic growth profiling, strain panel (AID 1159580);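 further: tested at 20 µM; growth read once vehicle control cultures reached saturation at 30 °C; 1 = growth at the plate median or of vehicle wells; lower values mean less growth of the strain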
Settings: S. cerevisiae deletion strains, growth OD
[1] = locus YAL021C, strain ccr4, active compounds read low
[2] = locus YAL026C, strain drs2, active compounds read low
[3] = locus YAL030W, strain snc1, active compounds read low
[4] = locus YBL061C, strain skt5, active compounds read low
[5] = locus YBR009C, strain hhf1, active compounds read low
[6] = locus YBR023C, strain chs3, active compounds read low
[7] = locus YBR171W, strain sec66, active compounds read low
[8] = locus YBR231C, strain swc5, active compounds read low
[9] = locus YBR279W, strain paf1, active compounds read low
[10] = locus YCL011C, strain gbp2, active compounds read low
[11] = locus YCL016C, strain dcc1, active compounds read low
[12] = locus YCL061C, strain MRC1, active compounds read low
[13] = locus YCL069W, strain vba3, active compounds read low
[14] = locus YCR088W, strain abp1, active compounds read low
[15] = locus YDL005C, strain med2, active compounds read low
[16] = locus YDL040C, strain nat1, active compounds read low
[17] = locus YDR001C, strain nth1, active compounds read low
[18] = locus YDR069C, strain doa4, active compounds read low
[19] = locus YDR137W, strain rgp1, active compounds read low
[20] = locus YDR159W, strain sac3, active compounds read low
[21] = locus YDR297W, strain sur2, active compounds read low
[22] = locus YDR334W, strain swr1, active compounds read low
[23] = locus YDR335W, strain msn5, active compounds read low
[24] = locus YDR392W, strain spt3, active compounds read low
[25] = locus YEL003W, strain gim4, active compounds read low
[26] = locus YEL037C, strain rad23, active compounds read low
[27] = locus YEL061C, strain CIN8 (second series), active compounds read low
[28] = locus YER015W, strain faa2, active compounds read low
[29] = locus YER016W, strain bim1, active compounds read low
[30] = locus YER111C, strain swi4, active compounds read low
[31] = locus YER155C, strain BEM2 (second series), active compounds read low
[32] = locus YFR010W, strain ubp6, active compounds read low
[33] = locus YGL167C, strain pmr1, active compounds read low
[34] = locus YGL173C, strain kem1, active compounds read low
[35] = locus YGL227W, strain vid30, active compounds read low
[36] = locus YGL240W, strain doc1, active compounds read low
[37] = locus YGL253W, strain hxk2, active compounds read low
[38] = locus YHR013C, strain ard1, active compounds read low
[39] = locus YHR027C, strain rpn1, active compounds read low
[40] = locus YHR142W, strain chs7, active compounds read low
[41] = locus YJL092W, strain hpr5, active compounds read low
[42] = locus YJL095W, strain BCK1 (second series), active compounds read low
[43] = locus YJL115W, strain asf1, active compounds read low
[44] = locus YJL129C, strain trk1, active compounds read low
[45] = locus YJL154C, strain vps35, active compounds read low
[46] = locus YJL164C, strain tpk1, active compounds read low
[47] = locus YJL166W, strain qcr8, active compounds read low
[48] = locus YJL187C, strain SWE1, active compounds read low
[49] = locus YKL160W, strain elf1, active compounds read low
[50] = locus YKR026C, strain gcn3, active compounds read low
[51] = locus YKR091W, strain srl3, active compounds read low
[52] = locus YLL001W, strain dnm1, active compounds read low
[53] = locus YLL026W, active compounds read low
[54] = locus YLL041C, strain sdh2, active compounds read low
[55] = locus YLR027C, strain aat2, active compounds read low
[56] = locus YLR221C, strain rsa3, active compounds read low
[57] = locus YLR258W, strain gsy2, active compounds read low
[58] = locus YLR262C, strain YPT6 (second series), active compounds read low
[59] = locus YLR320W, strain mms22, active compounds read low
[60] = locus YLR342W, strain FKS1, active compounds read low
[61] = locus YLR357W, strain rsc2, active compounds read low
[62] = locus YLR370C, strain arc18, active compounds read low
[63] = locus YLR384C, strain iki3, active compounds read low
[64] = locus YML120C, strain ndi1, active compounds read low
[65] = locus YMR058W, strain fet3, active compounds read low
[66] = locus YMR125W, strain sto1, active compounds read low
[67] = locus YMR129W, active compounds read low
[68] = locus YMR205C, strain PFK2, active compounds read low
[69] = locus YMR231W, strain pep5, active compounds read low
[70] = locus YNL071W, strain lat1, active compounds read low
[71] = locus YNL209W, strain ssb2, active compounds read low
[72] = locus YNL248C, strain rpa49, active compounds read low
[73] = locus YNL322C, strain KRE1 (second series), active compounds read low
[74] = locus YNR049C, strain mso1, active compounds read low
[75] = locus YOR001W, strain rrp6, active compounds read low
[76] = locus YOR070C, strain gyp1, active compounds read low
[77] = locus YOR080W, strain dia2, active compounds read low
[78] = locus YOR083W, strain WHI5, active compounds read low
[79] = locus YOR106W, strain vam3, active compounds read low
[80] = locus YOR265W, strain rbl2, active compounds read low
[81] = locus YOR270C, strain vph1, active compounds read low
[82] = locus YOR290C, strain snf2, active compounds read low
[83] = locus YPL051W, strain arl3, active compounds read low
[84] = locus YPL078C, strain atp4, active compounds read low
[85] = locus YPL106C, strain sse1, active compounds read low
[86] = locus YPL240C, strain hsp82, active compounds read low

Measured: normalized growth

OC1CC2CCCC(C1)N2Cc1ccccc1 (configuration not stated)
inactive: [1] 1.01 | [2] 0.993 | [3] 1 | [4] 0.932 | [5] 0.989 | [6] 1 | [7] 0.987 | [8] 0.988 | [9] 1 | [10] 1.01 | [11] 0.998 | [12] 0.997 | [13] 1 | [14] 1 | [15] 0.992 | [16] 0.998 | [17] 1 | [18] 0.989 | [19] 0.974 | [20] 0.963 | locus YDR195W, strain ref2 0.913 | [21] 0.998 | [22] 1.01 | [23] 1 | [24] 0.901 | [25] 1 | [26] 1 | [27] 1 | [28] 1 | [29] 0.986 | [30] 0.982 | [31] 0.989 | [32] 1 | [33] 0.99 | [34] 0.997 | [35] 0.986 | [36] 0.977 | [37] 0.989 | [38] 0.953 | [39] 1 | [40] 1.01 | [41] 1.02 | [42] 1 | [43] 1 | [44] 0.993 | [45] 1 | [46] 1 | [47] 0.998 | [48] 1 | [49] 1 | [50] 1 | [51] 0.999 | [52] 0.986 | [53] 0.988 | [54] 1 | [55] 1 | [56] 1 | [57] 0.986 | [58] 0.956 | [59] 0.99 | [60] 0.995 | [61] 0.959 | [62] 1.01 | [63] 0.996 | [64] 1.02 | [65] 1 | [66] 0.988 | [67] 0.994 | [68] 0.978 | [69] 1 | [70] 1.01 | [71] 1 | [72] 0.981 | [73] 1 | [74] 0.999 | [75] 1.01 | [76] 0.995 | [77] 0.998 | [78] 1.01 | [79] 1 | [80] 0.99 | [81] 0.99 | [82] 0.955 | [83] 1 | [84] 1 | [85] 0.98 | [86] 1

O=c1c(O)c(-c2ccc(O)c(O)c2)oc2c(O)c(O)cc(O)c12
inactive: [2] 0.954 | [3] 1 | [4] 0.925 | [5] 1.04 | [6] 0.929 | [7] 1.02 | [8] 0.927 | [9] 0.994 | [10] 1.01 | [11] 0.991 | [12] 0.989 | [13] 1.01 | [14] 1.02 | [15] 1.03 | [16] 1.02 | [17] 1.02 | [18] 0.906 | [19] 1.02 | locus YDR195W, strain ref2 1.01 | [21] 1 | [22] 0.983 | [23] 0.994 | [24] 1.04 | [25] 0.996 | [26] 0.987 | [27] 1.01 | [28] 0.98 | [29] 1.02 | [30] 0.942 | [31] 0.984 | [32] 0.932 | [33] 1.01 | [34] 0.947 | [35] 1.03 | [36] 1.11 | [37] 1 | [38] 0.931 | [39] 0.983 | locus YHR030C, strain SLT2, active compounds read low 1 | locus YHR079C, strain IRE1, active compounds read low 1.02 | [40] 0.891 | [41] 1.02 | [42] 0.993 | locus YJL095W, strain BCK1, active compounds read low 1.02 | [43] 1.01 | [44] 1.08 | [45] 1.02 | [46] 0.959 | [47] 0.995 | [48] 0.997 | locus YJR066W, strain TOR1, active compounds read low 0.967 | [49] 0.942 | [50] 1.01 | [51] 1.03 | [52] 1.03 | [53] 1.02 | [54] 1.01 | [55] 0.992 | locus YLR113W, strain HOG1, active compounds read low 1.12 | [56] 0.981 | [57] 1.01 | [58] 0.919 | [59] 1.02 | [60] 0.967 | [61] 0.889 | [62] 0.938 | [63] 1.01 | [64] 1 | [65] 0.921 | [66] 1.03 | [67] 1.02 | [68] 1.06 | [69] 0.999 | [70] 1.01 | locus YNL183C, strain NPR1, active compounds read low 0.997 | [71] 0.94 | [72] 1 | [73] 1.01 | [74] 1.02 | [75] 0.981 | [76] 1.01 | [77] 1.01 | [78] 0.931 | [79] 0.872 | locus YOR231W, strain MKK1, active compounds read low 1.03 | [80] 1 | [81] 0.948 | [82] 0.962 | [83] 0.92 | [84] 0.963 | [85] 1 | [86] 0.994 | locus YPL256C, strain CLN2, active compounds read low 1.04
active: [1] 0.864 | [20] 1.13 [resistant]
